# From PubChem BioAssay
# Hits are enriched below; roughly 3.7% of the tested compounds scored in any of these assays.
# MazF activator: MazEF (E. coli) toxin RNase activation | P0AE70 | FAM/BHQ RNA-DNA oligo cleavage fluorescence, 5 h | activation, % at 20 µM | 350,000 compounds, 0.32% hits; in the data active = activation above about 50%
# BoNT-A LC inh2: blocks Botulinum neurotoxin A light chain protease; multiplex microsphere protease substrate cleavage, flow cytometry; inhibition, % at 10 µM; 360,000 compounds, 0.17% hits; also: plate controls were buffer without enzyme for full effect and enzyme alone for no effect
# Autofluor counter: counter-screen for toxin protease inhibitors: compound fluorescence; compound autofluorescence counterscreen, microsphere flow cytometry; hits give high values; fluorescence intensity (test concentration not listed); 360,000 compounds, 3.1% hits; AID 624483; in the data active = fluorescence intensity above about 16000; inconclusive = no clear call, values can overlap the other calls
# BoNT-F LC inh: inhibitors of Botulinum neurotoxin F light chain protease; Multiplex microsphere protease cleavage assay, flow cytometry; inhibition, % at 10 µM; 360,000 compounds, 0.22% hits; in the data active = inhibition above about 35%, passing the limit was not always enough; inconclusive = no clear call, values can overlap the other calls; also: plate controls were buffer without enzyme for full effect and enzyme alone for no effect
# Anthrax LF prot: blocks Bacillus anthracis lethal factor protease; P15917; multiplex microsphere protease cleavage assay, LF; inhibition, % at 10 µM; 360,000 compounds, 0.12% hits; also: plate controls were buffer without enzyme for full effect and enzyme alone for no effect
# Target sequence (P15917 whole entry, looked up): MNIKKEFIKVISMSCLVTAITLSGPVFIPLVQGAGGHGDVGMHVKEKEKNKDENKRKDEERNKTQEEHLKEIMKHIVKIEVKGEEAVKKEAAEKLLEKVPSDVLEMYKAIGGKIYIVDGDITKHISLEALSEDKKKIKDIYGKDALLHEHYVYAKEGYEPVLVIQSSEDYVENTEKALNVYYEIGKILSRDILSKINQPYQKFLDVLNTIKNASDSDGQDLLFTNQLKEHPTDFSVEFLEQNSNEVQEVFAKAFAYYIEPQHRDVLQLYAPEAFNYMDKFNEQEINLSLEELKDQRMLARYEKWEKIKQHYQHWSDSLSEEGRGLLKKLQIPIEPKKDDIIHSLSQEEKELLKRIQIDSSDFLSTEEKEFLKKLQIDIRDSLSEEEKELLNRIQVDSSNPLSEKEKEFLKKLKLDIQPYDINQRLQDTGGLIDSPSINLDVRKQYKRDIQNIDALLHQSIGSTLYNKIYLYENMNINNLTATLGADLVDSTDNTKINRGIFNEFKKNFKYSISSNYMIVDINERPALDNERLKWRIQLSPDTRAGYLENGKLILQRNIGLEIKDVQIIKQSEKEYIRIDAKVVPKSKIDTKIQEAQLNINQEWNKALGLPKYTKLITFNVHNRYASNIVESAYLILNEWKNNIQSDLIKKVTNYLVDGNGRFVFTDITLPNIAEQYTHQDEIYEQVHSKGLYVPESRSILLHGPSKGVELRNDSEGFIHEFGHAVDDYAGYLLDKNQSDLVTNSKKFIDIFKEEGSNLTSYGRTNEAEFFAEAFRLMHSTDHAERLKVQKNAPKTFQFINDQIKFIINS
# * hit, by the source's call; u = inconclusive; x = no result given. Rule as the data show it, unless noted: active = inhibition above about 30%; inconclusive = no clear call, values can overlap the other calls; inactive = below that.
SMILES,MazF activator,BoNT-A LC inh2,Autofluor counter,BoNT-F LC inh,Anthrax LF prot
N#Cc1c(NCc2ccccc2)ccnc1Cl,-8,-1,5761,-15,-4
COc1ccc(S(=O)(=O)N2CCC(NC(=O)Nc3ccc(C)cc3)CC2)cc1,-2,u,20464*,5,-6
Cc1cccc(S(=O)(=O)NC(=O)C2(C)CCN2C(=O)Cc2ccccc2)c1 (configuration not stated),x,0,3890,-6,-5
C/C(N)=C(/C#N)C(=O)CSc1nc2ccc(C)cc2[nH]1,1,0,16421*,1,-2
O=C(O)C1CCCCC1C(=O)NCCCn1ccnc1 (configuration not stated),6,0,11201,0,-3
COc1ccc(OC)c(NS(=O)(=O)c2cccs2)c1,5,3,22109*,5,-1
COC(=O)Cn1cc(C=C2C(=O)N(C)C(=O)N(C)C2=O)c2ccccc21,195*,x,x,x,x
O=C(NC(Cc1ccccc1)C(=O)NCc1ccccn1)c1ccco1 (configuration not stated),5,-2,17464*,-7,-4
COC(=O)c1ccccc1NC(=O)Cn1cnc2c(cnn2-c2ccc(C)c(C)c2)c1=O,17,x,x,x,x
Cc1ccc2nc(NCCO)nc(-c3ccccc3)c2c1,1,1,23056*,0,1
Cn1cccc1CNCc1ccccc1Cl,-6,2,18677*,-8,-4
COc1ccc(OCCCC(=O)OCC(=O)N2CCN(S(=O)(=O)c3ccc(C)cc3C)CC2)cc1,4,3,6143,-10,-4
Cc1ccc(C)c(N2CCN(C(=O)c3cc4sccc4n3C)CC2)c1,0,u,22451*,-11,-1
COc1cc(C(=S)N2CCCCC2)ccc1O,6,0,7223,-8,-4
Cc1ccc(NC(=O)COC(=O)CN2C(=O)c3ccccc3C2=O)cc1,1,2,8747,0,0
CC1(C(=O)NS(=O)(=O)Cc2ccccc2)CCN1C(=O)Cc1ccccc1Cl (configuration not stated),x,0,4246,-4,-2
COCCNC(=O)CSc1nc2ccccc2c(=O)n1CCCC(=O)NCc1ccccc1,0,u,22634*,1,-4
O=C(CC[C@H]1O[C@@H](n2ccc(=O)[nH]c2=O)[C@H](O)[C@@H]1O)N[C@H](Cc1ccccc1)C(=O)NCCCc1ccccc1,x,-1,6231,-7,-3
Cc1ccccc1OC1C(=O)N(Cc2ccc3c(c2)OCO3)C1c1sccc1C (configuration not stated),-6,u,22460*,4,-3
CCOc1ccc(/C=N/n2cnnc2)cc1,1,u,17072*,-3,3
N#Cc1c(NC(=O)CSc2nc3c(c(C(F)(F)F)n2)CCc2ccccc2-3)sc2c1CCCC2,-12,-2,22691*,0,-1
FC(F)(F)c1cccc(Cn2nnnc2-c2cccc(C(F)(F)F)c2)c1,-5,u,24655*,-8,0
COCCOC(=O)c1c(C)oc2ccc(OC(=O)c3cccs3)cc12,3,2,22293*,2,3
CCCC1C(c2ccc(OC)cc2)C(C#N)(C#N)C2(C#N)CC1(N)NC2=O (configuration not stated),5,1,20036*,1,-1
COc1ccc(/C=C2\SC(=S)N(CCCCCC(=O)Nc3cc(C)on3)C2=O)cc1OC,8,3,5634,1,6
SMILES,MazF activator,BoNT-A LC inh2,Autofluor counter,BoNT-F LC inh,Anthrax LF prot
COc1cccc(CSc2nc3sc(C)c(C)c3c(=O)n2Cc2ccco2)c1,4,6,19855*,8,-12
CCCCC(=O)Nc1ccc(N2CCCC2)cc1,9,0,1448,-131,-28
COc1ccc(NC(=O)C2Cc3c(-c4cccc(C(C)=O)c4)ccnc3O2)cc1 (configuration not stated),x,0,3527,-1,-3
C=CC[C@H](CC(=O)N(CCO)Cc1ccccc1)C(=O)N[C@H](C)COC(=O)[C@@H](CC=C)CC(=O)OC(C)(C)C,-7,0,3699,0,1
CN(C)C(=O)c1ccc(NC(=O)COc2cccc3c2OC(C)(C)C3)cc1,3,x,x,x,x
COc1ccc(Cn2c(CCC(=O)Nc3ccccc3)nc3cccnc32)cc1,4,2,3486,14,-1
O=C1/C(=C\c2ccco2)SC(=S)N1Cc1ccccc1,3,44*,4535,15,34*
CCCc1nnc(NC(=O)Cn2c(=O)oc3cc(Br)ccc32)s1,-21,2,21386*,4,-1
COc1ccccc1C(NC(=O)C1CCN(CCOc2ccc(Cl)cc2Cl)CC1)c1ccccn1 (configuration not stated),x,0,3554,1,-10
O=c1c(C(c2ccc(Cl)cc2)c2c(O)nc3n(c2=O)CCS3)c(O)nc2n1CCS2,-10,u,3683,u,-23
Cc1ccccc1NC(=O)c1cccc(N2C(=O)C3C4CC(C(Br)C4Br)C3C2=O)c1 (configuration not stated),2,-1,5678,9,0
COc1ccccc1CNC(=O)c1ccc(-c2ccccc2)cc1,-1,0,2499,-6,2
Cc1ccc(S(=O)(=O)N2CCCC(C(=O)NCCCN3CCCCC3C)C2)cc1 (configuration not stated),1,2,25210*,0,2
Cc1onc(-c2ccccc2)c1C(=O)OCC(=O)N1CCN(c2ccccc2)CC1,1,8,u,13,5
CCC(=O)[C@@H](C)[C@@H](OC(C)=O)[C@H](C)C[C@@H](C)[C@H]1OC(=O)C[C@@]2(O)CC=C(C)C(O2)C(C)=CCCC[C@H](O[C@H]2C[C@@H](OC(N)=O)[C@H](OC(C)=O)[C@@H](C)O2)C=C[C@H](C)C[C@H]1C,x,0,5982,-6,-1
Nc1nc(-c2ccc3c(c2)CCCC3)c(CC(=O)O)s1,-21,0,3589,10,18
CCOC(=O)n1c(SCC(N)=O)nc2ccccc21,7,-2,3304,-17,-2
CC1(C)CC(NS(=O)(=O)c2ccc(S(=O)(=O)N3CCOCC3)cc2)CCO1 (configuration not stated),0,-1,19550*,-1,-5
CCOC(=O)c1c(NC(C)=O)sc2c1CCN(Cc1ccccc1)C2,1,0,5686,4,-6
Cn1c(SCc2nc3ccccc3[nH]2)nnc1-c1cccs1,5,u,23403*,0,-1
Nc1ccc(N2CCCCC2)cc1N1CCCCC1,7,2,1778,-83,-15
Cc1ccc(Cn2nnc3c(=O)[nH]c(C4CCN(C(=O)Cc5cccs5)CC4)nc32)cc1,-7,0,10571,2,3
CCN(CCNC(=O)C1CCN(Cc2nc(-c3ccc(Cl)cc3)oc2C)CC1)c1ccccc1,1,-5,22915*,-9,-4
CCN(C[C@H]1N[C@@](Cc2ccccc2)(C(=O)OC)[C@H]2C(=O)N(C)C(=O)[C@@H]12)C(C)=O,-9,-1,3206,-6,0
CC1CCCCN1C(=O)c1ccc(C(=O)N2CCCCC2C)cc1 (configuration not stated),-4,3,21133*,4,0
